Hits are enriched below; roughly 3.5% of the tested compounds scored in any of these assays.
mHTT-CaM PPI inh: inhibitors of human mutant huntingtin-calmodulin interaction; P42858; AlphaScreen His-mHTT/GST-CaM binding, luminescence; inhibition, % at 15 µM; 190,000 compounds, 3.6% hits;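 note: 0% = both proteins with DMSO and 100% = one protein alone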
Target sequence (P42858 whole entry, looked up, stated change not applied): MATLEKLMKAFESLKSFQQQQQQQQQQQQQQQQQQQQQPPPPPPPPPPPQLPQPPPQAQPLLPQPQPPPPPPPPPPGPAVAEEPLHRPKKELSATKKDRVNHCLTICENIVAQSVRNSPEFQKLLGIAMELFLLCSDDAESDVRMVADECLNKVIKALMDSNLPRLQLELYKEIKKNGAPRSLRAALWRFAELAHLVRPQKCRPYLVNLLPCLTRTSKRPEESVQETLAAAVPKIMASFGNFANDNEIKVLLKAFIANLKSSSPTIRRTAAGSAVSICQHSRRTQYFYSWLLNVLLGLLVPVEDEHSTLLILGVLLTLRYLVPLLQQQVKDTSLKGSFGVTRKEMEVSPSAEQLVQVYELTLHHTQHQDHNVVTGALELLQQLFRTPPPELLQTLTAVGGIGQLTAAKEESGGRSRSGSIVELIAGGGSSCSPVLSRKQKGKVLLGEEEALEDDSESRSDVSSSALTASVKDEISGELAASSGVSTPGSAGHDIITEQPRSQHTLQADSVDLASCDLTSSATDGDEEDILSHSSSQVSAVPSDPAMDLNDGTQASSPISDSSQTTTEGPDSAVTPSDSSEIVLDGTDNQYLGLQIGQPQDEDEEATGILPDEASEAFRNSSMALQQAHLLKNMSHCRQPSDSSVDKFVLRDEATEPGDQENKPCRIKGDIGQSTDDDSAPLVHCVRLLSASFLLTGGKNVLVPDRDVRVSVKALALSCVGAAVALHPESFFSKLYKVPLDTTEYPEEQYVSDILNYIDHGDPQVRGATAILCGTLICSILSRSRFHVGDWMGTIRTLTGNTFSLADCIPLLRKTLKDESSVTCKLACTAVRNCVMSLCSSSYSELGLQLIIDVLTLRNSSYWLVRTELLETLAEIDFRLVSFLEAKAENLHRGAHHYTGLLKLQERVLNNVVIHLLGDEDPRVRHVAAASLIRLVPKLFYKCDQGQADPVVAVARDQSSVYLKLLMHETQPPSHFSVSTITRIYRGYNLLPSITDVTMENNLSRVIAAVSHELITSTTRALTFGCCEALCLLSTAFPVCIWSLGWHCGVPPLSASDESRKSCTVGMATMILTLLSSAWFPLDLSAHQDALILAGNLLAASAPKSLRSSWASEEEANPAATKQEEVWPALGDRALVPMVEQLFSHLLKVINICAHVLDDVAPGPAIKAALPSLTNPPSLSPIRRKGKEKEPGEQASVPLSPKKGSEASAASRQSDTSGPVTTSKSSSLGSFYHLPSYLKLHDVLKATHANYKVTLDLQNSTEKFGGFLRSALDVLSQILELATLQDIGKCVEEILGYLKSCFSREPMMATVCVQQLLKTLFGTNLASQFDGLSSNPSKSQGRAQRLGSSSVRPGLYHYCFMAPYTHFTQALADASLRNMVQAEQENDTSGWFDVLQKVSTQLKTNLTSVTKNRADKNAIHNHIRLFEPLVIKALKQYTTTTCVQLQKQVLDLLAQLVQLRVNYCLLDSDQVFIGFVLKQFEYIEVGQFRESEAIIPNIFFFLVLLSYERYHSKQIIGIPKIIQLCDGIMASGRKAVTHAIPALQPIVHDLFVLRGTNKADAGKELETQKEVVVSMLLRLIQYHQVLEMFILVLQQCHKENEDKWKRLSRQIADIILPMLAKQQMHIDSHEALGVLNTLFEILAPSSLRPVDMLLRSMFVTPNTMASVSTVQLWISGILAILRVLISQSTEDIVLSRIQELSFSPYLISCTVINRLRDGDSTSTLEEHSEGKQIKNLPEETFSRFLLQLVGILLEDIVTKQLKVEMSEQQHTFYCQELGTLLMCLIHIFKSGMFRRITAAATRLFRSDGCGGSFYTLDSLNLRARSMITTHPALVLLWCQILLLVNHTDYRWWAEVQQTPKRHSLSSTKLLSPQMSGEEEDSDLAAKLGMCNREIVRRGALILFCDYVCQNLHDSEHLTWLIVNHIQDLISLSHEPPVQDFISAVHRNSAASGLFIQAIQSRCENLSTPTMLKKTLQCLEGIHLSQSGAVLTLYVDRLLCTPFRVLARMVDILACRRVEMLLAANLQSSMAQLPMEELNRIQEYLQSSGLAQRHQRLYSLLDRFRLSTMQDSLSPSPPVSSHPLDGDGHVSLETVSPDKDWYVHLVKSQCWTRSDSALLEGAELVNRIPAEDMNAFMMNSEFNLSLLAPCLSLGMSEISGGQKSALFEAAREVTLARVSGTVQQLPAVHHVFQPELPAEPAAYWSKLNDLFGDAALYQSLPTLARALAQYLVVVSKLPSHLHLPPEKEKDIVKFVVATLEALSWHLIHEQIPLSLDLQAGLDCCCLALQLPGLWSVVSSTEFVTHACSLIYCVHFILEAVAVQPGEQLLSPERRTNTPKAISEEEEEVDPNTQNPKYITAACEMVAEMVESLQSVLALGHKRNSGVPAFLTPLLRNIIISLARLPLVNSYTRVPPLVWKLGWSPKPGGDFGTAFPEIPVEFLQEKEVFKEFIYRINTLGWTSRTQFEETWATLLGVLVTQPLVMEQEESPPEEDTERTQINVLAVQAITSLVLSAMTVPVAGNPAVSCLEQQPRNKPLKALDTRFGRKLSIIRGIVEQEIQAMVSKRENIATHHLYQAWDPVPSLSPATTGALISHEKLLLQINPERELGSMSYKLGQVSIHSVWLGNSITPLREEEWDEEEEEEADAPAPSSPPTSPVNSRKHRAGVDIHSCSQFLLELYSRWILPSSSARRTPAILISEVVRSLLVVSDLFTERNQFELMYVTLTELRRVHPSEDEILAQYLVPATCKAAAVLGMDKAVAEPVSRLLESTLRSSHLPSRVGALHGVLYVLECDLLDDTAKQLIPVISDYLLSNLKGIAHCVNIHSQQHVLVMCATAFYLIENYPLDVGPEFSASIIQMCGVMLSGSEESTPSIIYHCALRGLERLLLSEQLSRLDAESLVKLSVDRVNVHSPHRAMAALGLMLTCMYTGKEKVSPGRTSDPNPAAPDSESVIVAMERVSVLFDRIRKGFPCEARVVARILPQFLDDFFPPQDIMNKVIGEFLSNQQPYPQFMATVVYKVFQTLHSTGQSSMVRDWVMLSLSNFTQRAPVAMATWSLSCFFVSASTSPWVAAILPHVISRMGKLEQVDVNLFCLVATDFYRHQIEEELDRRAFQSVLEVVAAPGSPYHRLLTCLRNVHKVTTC
Pf apPOL block: Pf-apPOL DNA polymerase inhibition. Recombinant Pf-apPOL, molecular beacon fluorescence, 1.5 h. inhibition, % at 10 µM. 210,000 compounds, 0.25% hits
The depositor's hits bear a star; x = no result given. Cut-off read from the data, not from the text of the source: active = inhibition above about 50%; inactive = the rest.

SMILES	mHTT-CaM PPI inh	Pf apPOL block
CCN1CC2=C(OC(N)=C(C#N)C2c2cccs2)/C(=C/c2cccs2)C1 (stereo unspecified)	60*	x
O=C1NN(c2cccc(C(F)(F)F)c2)C(=O)/C1=C/c1ccc([N+](=O)[O-])o1	98*	-1
Cc1ccc(C(=O)Nc2c3c(nn2-c2ccc(Cl)cc2)CS(=O)(=O)C3)cc1C	14	0
O=C(NCc1ccccc1Cl)c1cn2ccncc2n1	-2	-2
COc1ccc(S(=O)(=O)N=C2C=C(Nc3ccccc3OC)C(=O)c3ccccc32)cc1	91*	0
Fc1ccc(C2=Nn3c(nnc3-c3ccccc3Cl)SC2)cc1	2	3
CCN1CCC2(CC1)N=C(c1ccc3c(c1)OCO3)CC(c1cc(Cl)ccc1O)N2 (stereo unspecified)	17	0
Cc1ccc(Nc2cc(-n3cccn3)ncn2)cc1	0	-4
COc1ccc(Cl)cc1S(=O)(=O)NCC1(O)CCc2ccccc21 (stereo unspecified)	-7	-10
O=C(Sc1n[nH]c(=O)[nH]c1=O)c1ccc(Cl)cc1	37	-4
CCn1ccc2sc(C)c(C(=O)N3CCN(c4ccccc4F)CC3)c2c1=O	41	-4
O=C1C2=C(Nc3ccccc3SC2c2cccs2)c2ccccc21 (stereo unspecified)	73*	6
CCCCCCN1C[C@@H](n2cc(C3CC3)nn2)[C@H](O)C[C@@H]1c1ccc(OC)cc1	36	0
O=C(O)c1ccc(/C=C/c2ccc3cccc(O)c3n2)cc1	7	5
COc1ccc(C2CC(=O)c3c(C)nn(-c4nc5ccccc5[nH]4)c3C2)c(OC)c1 (stereo unspecified)	2	-3
Cc1cccc(NC(=O)Cc2nc(-c3ccccn3)n[nH]2)c1C	99*	-8
COc1cccc(NC(=O)N2CCC3(CC2)Nc2cc(F)ccc2-n2cccc23)c1	47	-6
CN1CCC2(CC1)N=C(c1ccc(Br)cc1)CC(c1cc(Cl)ccc1O)N2 (stereo unspecified)	100*	-9
O=C(Nc1ccccc1Br)N1CC2CCCN2c2ccccc21 (stereo unspecified)	74*	2
CN1CCN(CCNC(=O)C2CCN(c3nc4cccnc4s3)CC2)CC1	-8	11
CN1CC2c3ccccc3OC(c3ccc4c(c3)OCO4)C2([N+](=O)[O-])O1 (stereo unspecified)	96*	x
CN(CC(=O)N1CCN(c2ccc(F)cc2)CC1)S(=O)(=O)c1ccc(Cl)cc1	12	-4
CCc1nc(-c2c(C)cc(C)nc2NC(=O)c2ccccc2Cl)no1	-5	-4
COc1cccc(-c2nc(C3CCN(C(=O)Cc4ccc(C)cc4)CC3)no2)c1	-7	7
CC(=O)Nc1ccc(S(=O)(=O)NCCSCc2ccc(Cl)c(Cl)c2)cc1	90*	-10
SMILES	mHTT-CaM PPI inh	Pf apPOL block
COc1ccccc1NS(=O)(=O)c1ccc(Cl)c(C(=O)Nc2ccc(Cl)cc2)c1	15	20
O=C(NCc1ccccn1)C1Cc2ccccc2N2CCN(c3ccccc3)CC12 (stereo unspecified)	38	-12
CCN(CC)CCCOc1ccc(C)cc1	2	-2
Cc1c(Cl)cccc1NC(=O)CN(C)S(=O)(=O)c1ccc2[nH]c3c(c2c1)CCCC3	52*	-1
COc1ccc(N(CC(=O)Nc2ccc(F)cc2F)S(=O)(=O)c2ccccc2)c(OC)c1	0	-6
CC(C)N1CCC2(CC1)N=C(c1ccc3c(c1)OCO3)CC(c1ccccc1O)N2 (stereo unspecified)	8	9
NS(=O)(=O)c1ccc(NC(=O)CC(CC(=O)O)c2ccccc2)cc1 (stereo unspecified)	x	4
N#CC1=C(S)NC(O)(c2ccccc2)C([n+]2ccccc2)C1c1ccccc1F (stereo unspecified)	56*	-1
CCOC(=O)N1CCC(NC(=O)CN2C(=O)NC3(CCC(C)CC3)C2=O)CC1 (stereo unspecified)	6	-4
C[C@H]1[C@@H](OC(=O)Oc2ccc([N+](=O)[O-])cc2)CC[C@@]23CCCN2C(=O)CCC[C@@H]13	10	-9
COc1ccc(-c2ncc3c(n2)CCN(C(=O)Nc2c(F)cccc2F)C3)cc1	11	-7
Cc1ccc(C(=O)N2CCC(C(=O)N3CCN(c4ccccc4F)CC3)CC2)cc1	6	57*
CC(O)(CCc1ccccc1)CNC(=O)c1cnccn1 (stereo unspecified)	-13	-8
CC1=C(C(=O)Nc2cccc(F)c2)C(c2cccnc2)C2=C(CC(C)(C)CC2=O)N1 (stereo unspecified)	0	-3
COCC(=O)Nc1nn(C)c2c1CC(C)C(=O)N2 (stereo unspecified)	-14	-1
COC(=O)C1OC(O)C(O)C(O)C1O (stereo unspecified)	x	96*
CCC(C(=O)Nc1c(C)nc2sccn2c1=O)c1ccccc1 (stereo unspecified)	-6	1
N#CCC[C@@H]1CC[C@]2(CCCN(C(=O)c3ccco3)C2)O1	99*	-6
CCOc1ccc(N=C(C)C2=C(O)c3ccccc3C2=O)cc1	5	-8
CCOC(=O)c1c(NC(=O)CC(NCc2cccnc2)C(=O)O)sc2c1CCCC2 (stereo unspecified)	-11	-10
COc1ccccc1/C=C1\C(=O)Nc2ccc(Cl)cc21	24	-1
O=C(Cc1ccccc1Cl)Nc1nnc(COc2ccccc2)o1	84*	-9

Screening data (PubChem BioAssay)
